Molecules are shown by their SMILES. Out of some 300,000 compounds screened, about 5,400 (1.8%) were called active. Entries that show only a call come without a potency. Inconclusive results (about 28%) are left out. This is one part of a sample in which actives are shown more often than they occur. Calls come from the whole dose curve; tested in HEK293 cells.
Potency is the fitted concentration of half-maximal effect.

The nature of the assay: qHTS for inhibitors of binding or entry into cells for Marburg Virus. Particulars: Marburg virus pseudotyped entry inhibition, cell reporter; series mostly up to 37.8 µM. On the technique in general: Quantitative high-throughput screening tests each substance at several concentrations.
In the case of `Cc1ccc(OCc2nnc(SC3CCc4ccccc4C3=O)n2C)cc1` (stereo not given), the Potency result was “inactive”. In the case of `CCCN(CCc1ccccc1)C1CCc2c(O)cccc2C1` (stereo not given) it was 15.8 µM (active). In the case of `Cc1ccc(NC(=S)NCCc2ccc(Cl)cc2)c(C)c1` it was “inactive”; in that of `Cc1cc(N/N=C\c2ccc(Br)cc2)nc(-n2nc(C)cc2C)n1`, 2.24 µM (active). In the case of `CCN(c1ccccc1)S(=O)(=O)c1cc(C(=O)NCc2ccccn2)ccc1C` it was “inactive”; in that of `O=C(Cc1ccc(NC(=O)C2CCCN(C(=O)CCc3ccccc3)C2)cc1)Nc1ccc(C(=O)N2CCOCC2)cc1` (stereo not given), “inactive”.

Turning to `COc1ccc(CCN(C)CCN2C(=O)c3ccccc3C2=O)cc1OC`, the Potency result was “inactive”. To `C(=N/Nc1cc(N2CCOCC2)nc(N2CCOCC2)n1)/c1ccccc1` belongs 2.51 µM (active). In the case of `CCN(CC(=O)Nc1c(F)cccc1F)C(=O)Cc1cccs1` it was “inactive”; in that of `O=C(NNc1nc(N2CCCC2)nc(N2CCCC2)n1)c1ccccc1`, “inactive”. In the case of `COc1cccc(NC(=O)C[C@H]2SC(=Nc3ccccc3)NC2=O)c1` it was “inactive”; in that of `Cc1ccc(OCC(=O)N/N=C\c2ccco2)c(C)c1`, “inactive”; in that of `CCOc1ccc(C(O)Cn2c(=N)n(CCN3CCCCC3)c3ccccc32)cc1` (stereo not given), 18.3 µM (active).

In the case of `COc1ccc(-n2nc(C(=O)NCC(=O)N3CCN(c4ccccc4OC)CC3)c3ccccc3c2=O)c(OC)c1`, the Potency result was “inactive”.

With `O=C(NCc1ccc2c(c1)OCO2)c1ccc2c(c1)C(=O)N(CC1CCCO1)C2=O` (stereo not given), the Potency result was “inactive”. To `COc1ccccc1C(=O)Nc1ccc(C)c(S(=O)(=O)N2CCCCC2)c1` belongs 8.91 µM (active). As for `CCOC(=O)c1ccc(N2C(=O)c3[nH]nc(-c4ccccc4)c3C2c2ccc(C(C)C)cc2)cc1` (stereo not given), the Potency result was “inactive”. In the case of `Cn1c(CNC(=O)c2ccco2)nnc1SCC(=O)N1CCN(c2ccccc2)CC1` it was “inactive”. In the case of `COc1ccc(CCC(=O)Nc2ccc(Cl)c(S(=O)(=O)N3CCOCC3)c2)cc1OC` it was 6.31 µM (active); in that of `O=C(NNC(=O)c1ccc(Cl)nc1)c1ccc(Br)cc1`, “inactive”; in that of `Cc1cc(NC(=O)CCN2CCN(Cc3ccccc3)CC2)ccc1Br`, “inactive”. Consider `O=C(/C=C/c1ccccc1)c1ccccc1O`, for which the Potency result is “inactive”.

`CCn1c(=O)c2cc(C(=O)NCCc3ccc(Cl)cc3)sc2c2ccccc21`: the Potency entry is “inactive”. In the case of `Oc1ccc2ccccc2c1N=Nc1nccs1` it was 3.55 µM (active); in that of `COc1ccc(-n2c(C)nc3c(cnn3-c3ccc(F)cc3)c2=O)cc1`, “inactive”. To `COc1ccc(CCNC(=O)c2ccccc2OCc2ccccc2)cc1` belongs “inactive”.

For the compound `O=C(Nc1ccccc1N1CCN(c2ccccc2)CC1)c1cccc(F)c1`, the Potency result was “inactive”. In the case of `COc1ccccc1N(CC(=O)Nc1ccccc1C(=O)N1CCCC1)S(C)(=O)=O` it was “inactive”; in that of `Cc1csc(SCC(=O)Nc2sccc2C#N)n1`, 4.47 µM (active); in that of `O=C(CCNS(=O)(=O)c1ccccc1)NCCCc1ccccc1`, “inactive”.

For the compound `NS(=O)(=O)c1ccc(NC(=O)COC(=O)c2c3c(nc4ccccc24)/C(=C\c2ccc4c(c2)OCO4)CCC3)cc1`, the Potency was 11.6 µM (active). In the case of `COc1ccc(C(=O)NC2CC2)cc1OC1CCN(Cc2cnn(C)c2)CC1` it was “inactive”. In the case of `COc1ccc(OC)c(C(c2nnnn2C(C)(C)C)N2CCc3ccccc3C2)c1` (stereo not given) it was 12.6 µM (active). To `Cn1c(N)c(C(=O)COC(=O)/C=C/c2cccc(C(F)(F)F)c2)c(=O)n(C)c1=O` belongs “inactive”; to `O=C1NCC(c2ccccc2)(c2ccccc2)C(=O)N1`, “inactive”; to `CC(C)Oc1ccc(Oc2ccc(C(F)(F)F)cn2)cc1`, “inactive”.

On to `CC1CCCCC12NC(=O)N(CC(=O)OCc1c(F)cccc1Cl)C2=O` (stereo not given), for which the Potency result is “inactive”. In the case of `COc1ccc(Cn2nnc3c(=O)[nH]c(C4CCN(C(=O)c5ccccc5Cl)CC4)nc32)cc1` it was “inactive”. In the case of `COc1ccccc1CNC(=O)CSc1nc(=O)n(Cc2ccncc2)c2c1CCC2`, the Potency entry was “inactive”. As for `Cc1ccc(C)c(SCc2nc3sc(C(=O)O)c(C)c3c(=O)[nH]2)c1`, the Potency result is “inactive”. In the case of `Cc1ccc2nc3n(c(=O)c2c1)CCC3` it was “inactive”. In the case of `Cc1ccc(S(=O)(=O)N2CCN=C2SCc2c(F)cccc2Cl)cc1` it was “inactive”. In the case of `O=C(COC(=O)COc1ccccc1F)Nc1cccc(S(=O)(=O)N2CCCCC2)c1`, the Potency result was “inactive”. To `Cc1nnc(SCC(=O)N2CCc3ccccc3C2)s1` belongs “inactive”; to `Cc1ccc(S(=O)(=O)N(C)C2(C)CCS(=O)(=O)C2)cc1` (stereo not given), “inactive”; to `CCOC(=O)c1cn(Cc2cccc(C)c2)nn1`, 3.98 µM (active). Turning to `Cc1ncc(CC(=O)n2cc(C(=O)c3cc(Cl)ccc3O)cn2)s1`, the Potency entry is “inactive”.

For `COc1cc(/C=N/NC(=O)c2ccc(N3CCCC3=O)cc2)ccc1O`, the Potency result is “inactive”. In the case of `COc1ccc(S(=O)(=O)N2CCC(C(=O)NCc3ccco3)CC2)cc1C` it was “inactive”; in that of `CCOC(=O)CCP(=O)(O)C(O)(c1ccccc1)c1ccccc1`, “inactive”; in that of `O=C(Nc1ccc(-n2cccn2)cc1)C1CCN(Cc2ccsc2)CC1`, “inactive”. In the case of `COc1ccc(CCNC(=S)N2CCN(S(=O)(=O)c3ccc(Cl)cc3)CC2)cc1` it was “inactive”. In the case of `Cc1ccc(-c2csc(NC(=O)C3=COCCO3)n2)cc1C` it was “inactive”; in that of `COc1ccc(/C=C/c2noc(-c3ccccc3OC(C)=O)n2)cc1`, 11.2 µM (active).

Take `Cc1ccc(C(=O)N/C(=C\c2cn(C)c3ccccc23)C(=O)N2CCN(C)CC2)cc1`: the Potency entry was “inactive”. As to `COc1ccc(/C=C/C(=O)OCC(=O)NC2CCCCCC2)cc1OC`, the Potency result is “inactive”. To `CCNc1nc(NCC)nc(N/N=C/c2ccc(O)c(OC)c2)n1` belongs “inactive”; to `Cc1cc(NC(=O)CSc2ncc(C(F)(F)F)cc2Cl)no1`, “inactive”; to `CC(=O)OC1C2(CC3N4C(=O)C5(CO)SSC4(CC31O)C(=O)N5C)OC(C)C(C)(C)C2=O` (stereo not given), 1.41 µM (active). In the case of `O=C(NN=Cc1ccccc1O)NN=Cc1ccccc1O` it was 3.98 µM (active). In the case of `CCOC(=O)N1CCN(C(=O)c2ccc(CN(c3ccc(C)c(C)c3)S(C)(=O)=O)cc2)CC1` it was “inactive”; in that of `CC1CCN(C(=O)c2ccc3c(=O)n4c(nc3c2)CCCCC4)CC1`, “inactive”.

As to `CCS(=O)(=O)Nc1ccc(C2=NN(S(=O)(=O)c3ccc(F)cc3)C(c3ccco3)C2)cc1` (stereo not given), the Potency is 18.3 µM (active).

On to `CC(=O)NC1(c2ccc(F)cc2)CCN(C(=O)c2c(F)cccc2F)CC1`, for which the Potency result was “inactive”.

Take `COc1ccc(CCNC(=O)CSc2nc3[nH]ncc3c(=O)n2-c2cccc(C(F)(F)F)c2)cc1OC`: the Potency entry is “inactive”. In the case of `CCOc1ccccc1NC(=O)CCc1ccc(C)o1` it was “inactive”; in that of `O=[N+]([O-])c1ccc(NS(=O)(=O)c2ccccc2)c(Cl)c1`, 11.2 µM (active); in that of `C=CC1=C(C)C2=NC1=CC1=NC(=CC3=NC(=CC4=NC(=C2)C(C)=C4CCC(=O)O)C(CCC(=O)O)=C3C)C(C=C)=C1C`, “inactive”.

Take `COc1ccc(/C=C/C(=O)Nc2cccnc2)cc1OC`: the Potency entry is “inactive”. In the case of `CN1CCOC1c1ccc(C2OCCN2C)cc1` (stereo not given) it was “inactive”; in that of `Cc1nnc(SCC(=O)NCc2ccccc2)s1`, “inactive”.

In the case of `COc1ccc(CCn2nnnc2C(c2ccccc2)N2CCN(C)CC2)cc1OC` (stereo not given), the Potency result is “inactive”. In the case of `O=C(NN=CC=Cc1ccccc1)C(O)C(O)C(=O)NN=CC=Cc1ccccc1` (stereo not given), the Potency entry was “inactive”. To `Cc1cc(NC(=O)C(C)SCC(=O)Nc2ccccc2N2CCCCC2)no1` (stereo not given) belongs “inactive”; to `C/C=C/c1ccc(OCC(=O)OCC(=O)Nc2c(C)nn(-c3ccccc3)c2C)c(OC)c1`, “inactive”. With `CCOC(=O)N(Cc1ccccc1)C1CC1`, the Potency result was “inactive”.

For `COc1cc(/C=C2\C(=N)N3N=C(CC(=O)N4CCOCC4)SC3=NC2=O)cc(OC)c1OC`, the Potency result was “inactive”. To `COc1ccc2c(c1)c(=Cc1ccc(N(C)C)cc1)c1cc(-c3ccccc3)[n+](C)n12` belongs 4.47 µM (active).

As to `COc1ccc(Nc2cc(C)nc(-n3nc(C)cc3C)n2)cc1`, the Potency was 1.3 µM (active). In the case of `C#CCOc1ccc(/C=C2/C(=O)NN(c3ccccc3)C2=O)cc1OC` it was “inactive”. In the case of `CCC(=O)N1CCc2cc(Br)c(S(=O)(=O)NCCN3CCCCC3CC)cc21` (stereo not given) it was “inactive”. In the case of `Cc1ccc(CN2CCNC(=O)C2CC(=O)NCc2csc(C(C)C)n2)cc1` (stereo not given), the Potency result was “inactive”. In the case of `CSc1ccc(/C=N\NC(=O)COc2ccc(Cl)cc2Br)cc1`, the Potency entry was “inactive”. With `Cc1cccc(-n2c(N)cc(=O)nc2SC(C)C(=O)NC2CCCCC2)c1` (stereo not given), the Potency result was “inactive”. To `O=C(COC(=O)c1ccc(Oc2ccccc2)cc1)Nc1nnc(-c2ccccc2)o1` belongs “inactive”; to `CCN(CC)c1ccc(/C=N/Nc2nc(C)cc(C)n2)c(O)c1`, 6.51 µM (active). In the case of `CCCC(=O)Nc1ccccc1N1CCN(C(=O)c2ccccc2)CC1` it was “inactive”; in that of `O=C(O)CCCc1ccccc1`, “inactive”; in that of `CCOc1ccc(C2C(C(=O)O)c3ccccc3C(=O)N2CCN2CCOCC2)cc1` (stereo not given), “inactive”. In the case of `CCC(=C/c1sc2ccc3ccccc3c2[n+]1C)/C=C1\Sc2ccc3ccccc3c2N1C` it was 3.55 µM (active). Take `CCOc1ccccc1Nc1nnc(SCC(=O)NCC2CCCO2)s1` (stereo not given): the Potency result is “inactive”. In the case of `COc1ccc(NS(=O)(=O)c2ccc(Oc3c(C#N)cccc3C#N)cc2)cc1` it was 2.82 µM (active); in that of `Cn1ncc2c(Nc3cccc4ccccc34)ncnc21`, “inactive”. To `CCOC(=O)c1sc2nc(CSCC(=O)OCc3ccc(C(=O)OC)o3)[nH]c(=O)c2c1C` belongs “inactive”; to `NC(N)=N/N=C/c1ccc(OCc2ccc(Cl)cc2Cl)cc1`, 10.3 µM (active).

For the compound `CCN(C(=O)COC(=O)c1c(C)nn(-c2ccccc2)c1Cl)c1c(N)n(Cc2ccccc2)c(=O)[nH]c1=O`, the Potency entry is “inactive”. To `Cn1c(Cc2cccc3ccccc23)nnc1SCC(=O)N1CCN(c2cccc(Cl)c2)CC1` belongs 12.6 µM (active). As to `CC(=O)Nc1ccc(NC(=O)CS(=O)(=O)c2cn(CC(=O)N3CCCCC3)c3ccccc23)cc1`, the Potency entry is “inactive”. Consider `COc1ccc(/C=N/S(=O)(=O)c2ccccc2)cc1OC`, for which the Potency result is “inactive”. To `COc1ccc(Cc2nnc(N/N=C/c3ccccc3O)[nH]c2=O)cc1OC` belongs 3.66 µM (active); to `S=c1[nH]nc(-c2ccco2)n1/N=C/c1ccccc1`, “inactive”; to `NC(CSC1(c2ccccc2)c2ccccc2-c2ccccc21)C(=O)O` (stereo not given), “inactive”.

As to `CC(=O)OC1CCC2C3CCC4=C(CC(F)C(=O)C4)C3CCC12C` (stereo not given), the Potency result is “inactive”. As to `COC(=O)C1(O)CC(C(C)C)=NN1C(=O)c1ccc(Cl)cc1` (stereo not given), the Potency result is “inactive”. To `COc1cccc(NC(=O)CN(C)S(=O)(=O)c2ccc(C)cc2)c1` belongs “inactive”.

Values taken from PubChem BioAssay AID540276 (National Center for Advancing Translational Sciences (NCATS), 2011).
